Measured values: PubChem BioAssay AID624116 (National Center for Advancing Translational Sciences (NCATS), 2012)
Results filed as inconclusive are left out. Values without a mark were called inactive. Calls come from the whole dose curve; as a rule, active = well fitted activation curve with a large enough effect; inconclusive = small, poorly fitted or top-dose-only effect; inactive = no such curve, though single readings can be large or run the other way.

Test: qHTS Assay for Rab9 Promoter Activators: Hit Validation Using Renilla Luciferase Read-Out for Rab9; note: % of control where 0% means no effect
Details: Huh7 Rab9 promoter Renilla luciferase reporter, 24 h; series mostly up to 76.9 µM; activation, negative = inhibition: at the top concentration
From the text: Niemann Pick Type C (NPC) is a rare neurodegenerative lipidosis that is characterized by lipid storage in the endosomal/lysosomal system. Treatment modalities for this devastating disease are currently non-existent due to the severe obstacles associated with accessing the central nervous system with proteins or genes. The majority of mutations causing NPC disease are missense mutations that are distributed throughout the length of the NPC1 protein, with the most prevalent being the I1061T allele. Although NPC1 mutant proteins may be functional, they are typically trapped in the ER due to misfolding. […] We have developed and optimized a cell based renilla luciferase reporter assay in 1536 well format for the identification of up-regulators of the mutant Rab9 promoter. This assay presents data on the validation of hits from the primary screen, which used a firefly luciferase read-out. NIH Chemical Genomics Center [NCGC] NIH Molecular Libraries Probe Production centers Network [MLPCN] MLPCN Grant: MH089375 Assay Submitter (PI): Yiannis A. Ioannou
Huh7 cells stably expressing NPC promoter-luciferase will be seeded at 1,500 cells/well in 5 uL in 1,536-well white opaque plates with 23 nL/well of compound in DMSO solution. The assay plates will be incubated at 37 deg C for 24 hours, after which 3 uL/well BriteLite plus luciferase detection reagent mixture (Perkin Elmer) will be added. Luminescence signal will be measured in a ViewLux plate reader (Perkin Elmer) after a 10 minute incubation at the room temperature.
With `CCCc1cc(C(=O)Nc2ccccc2SC)no1` the “activation, negative = inhibition” value was -2.35%. With `CCC(C)(C)NC(=O)C(c1ccc(OC)cc1)N(Cc1cccs1)C(=O)CCC(=O)Nc1cc(C)on1` (stereo not given) the “activation, negative = inhibition” value was 6.22%. In the case of `COc1ccc(/C=C\C(=O)c2c(O)ccc3c(C)cc(=O)oc23)cc1OC`, the “activation, negative = inhibition” value is reported as -55.5%. With `Cc1ccc(NC(=O)c2cccc(N3C(=O)CCC3=O)c2)nc1` the “activation, negative = inhibition” value was -0.587%. In the case of `N#CC/C(N)=N/NC(=O)CCCNc1ncc(C(F)(F)F)cc1Cl`, the “activation, negative = inhibition” value is reported as -11.4%. In the case of `O=C(CCN1C(=O)c2ccccc2C1=O)Nc1ccc(-c2nc3ccccc3s2)cc1`, the “activation, negative = inhibition” value is reported as -38%. For `COC(=O)Nc1nc2ccc(Br)cc2s1`, the “activation, negative = inhibition” value was 18.8%. For `COc1ccc(-n2c(N)c(C(=O)NCc3ccco3)sc2=S)cc1`, the “activation, negative = inhibition” value was 1.79%. For `CNC(=O)Cn1nc(C)c2ccccc2c1=O`, the “activation, negative = inhibition” value was -0.365%. For `Cc1ccc(C)c(Nc2cc(C)nc3ncnn23)c1`, the “activation, negative = inhibition” value was -1.68%. With `O=C(NC1CCCC1)C(c1ccc(F)cc1)N(C(=O)c1csnn1)c1ccccc1` (stereo not given) the “activation, negative = inhibition” value was -4.88%. With `Cc1ccc(S(=O)(=O)N2CCN(c3cnn(C)c(=O)c3Cl)CC2)cc1` the “activation, negative = inhibition” value was -1.64%. In the case of `CC(C)(C)C(=O)N/C(N)=N/c1nc2ccccc2o1`, the “activation, negative = inhibition” value is reported as -60.7%. For `C=CCc1ccc(OCCOCCNCCOC)c(OC)c1`, the “activation, negative = inhibition” value was -0.15%. For `CCOc1cc(C(=O)N=c2sccn2C)ccc1OC(F)F`, the “activation, negative = inhibition” value was -5.54%. For `Cc1csc(NC(=O)CSc2nnc(-c3ccncc3)o2)n1`, the “activation, negative = inhibition” value was -4.81%. With `O=C(COc1ccccc1F)Nc1ccc(-c2nc3ccccc3s2)cc1` the “activation, negative = inhibition” value was -35.1%. In the case of `O=C(CSc1nnc(-c2ccccn2)o1)Nc1ccccc1Cl`, the “activation, negative = inhibition” value is reported as -4.88%. With `COc1ccc(NC(=O)CCCN2C(=O)C(c3ccccc3)Oc3cccnc32)cc1OC` (stereo not given) the “activation, negative = inhibition” value was -24.3%. With `COCc1cc(C)nc(N/N=C/c2ccc(-c3ccc(Cl)cc3[N+](=O)[O-])o2)c1C#N` the “activation, negative = inhibition” value was -12.3%. With `COc1ccc(NC(=O)CSc2ccc([N+](=O)[O-])cc2)cc1S(=O)(=O)N1CCOCC1` the “activation, negative = inhibition” value was -11.2%. With `CCN(CC)S(=O)(=O)c1ccc(NCc2ccccn2)nc1` the “activation, negative = inhibition” value was 1.11%. With `Cn1c(SCc2ccccc2)nnc1-c1cnccn1` the “activation, negative = inhibition” value was -3.61%. For `CN(C)C(=O)[C@H]1C[C@H]1[C@@H](O)[C@H](CO)NC(=O)[C@H](COCc1ccccc1)NC(=O)OC(C)(C)C`, the “activation, negative = inhibition” value was -3.65%. For `COc1ccccc1CNC(=O)COc1ccc(C)cc1`, the “activation, negative = inhibition” value was 3.47%. In the case of `Cc1ccc(CNC(=O)Nc2ccc(C)cc2)cc1`, the “activation, negative = inhibition” value is reported as -8.38%. In the case of `COc1ccccc1OCCCC(=O)NCc1ccco1`, the “activation, negative = inhibition” value is reported as 3.32%. For `NCCOc1ccccc1-c1ccccc1`, the “activation, negative = inhibition” value was 2.31%. In the case of `CCC1CCCCN1CCCNC(=O)c1ccc2nc(N3CCCCC3)sc2c1` (stereo not given), the “activation, negative = inhibition” value is reported as 0.973%. For `CCOC(=O)c1ccc(-c2nnc(-c3ccc(Cl)cc3Cl)o2)cc1`, the “activation, negative = inhibition” value was -1.8%. With `COc1cccc(NC(=O)CN2C(=O)CSc3ccc(S(=O)(=O)N4CCC(C)CC4)cc32)c1` the “activation, negative = inhibition” value was -70%. In the case of `Cc1ccc(C(=O)c2cncc(Br)c2)cc1`, the “activation, negative = inhibition” value is reported as -0.753%. In the case of `O=C(/C=C/c1ccco1)NCC1OCCc2ccccc21` (stereo not given), the “activation, negative = inhibition” value is reported as 10.4%. For `CC1CC(C)CN(CC(=O)N2CCOCC2)C1` (stereo not given), the “activation, negative = inhibition” value was -3.11%. With `COc1ccc(NC(=O)CN(C)C(=O)c2ccc(=O)[nH]c2)cc1` the “activation, negative = inhibition” value was 4.55%. In the case of `COCCNC(=O)CN1C(=O)NC(c2ccccc2)(c2ccccc2)C1=O`, the “activation, negative = inhibition” value is reported as -2%. For `Cc1nnc2n(c1=O)N=C(c1ccc(Cl)cc1)CS2`, the “activation, negative = inhibition” value was 1.19%. For `CCN(C(=O)COC(=O)c1ccc(C=O)cc1)c1c(N)n(Cc2ccccc2)c(=O)[nH]c1=O`, the “activation, negative = inhibition” value was 2.17%. In the case of `Cc1ccc(NC(=O)Nc2cccc3ccccc23)cc1`, the “activation, negative = inhibition” value is reported as -5.88%. For `Cc1ccc(NC(=O)NC(=O)c2ccccc2)cc1F`, the “activation, negative = inhibition” value was 3.8%.
